Assay [1] is described as follows: Quantitative High-Throughput drug screen in 47 multiple myeloma cell lines against the NCATS MIPE library collection: Karpas620_DSMZ cell viability assay (AID 1918959). Note: nearly all actives have a fitted effect of over 30% in size. An outline of the steps:
(§1)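 We plated 500 myeloma cells per well, pinned in MIPE 4.0 compounds, and incubated for 48 hours at 37C. ATP was then quantified with CellTiter-Glo, with DMSO and media-only wells defining 100% and 0%.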

Assay [2] is described as follows: Quantitative High-Throughput drug screen in 47 multiple myeloma cell lines against the NCATS MIPE library collection: KMM1_JCRB cell viability assay (AID 1918960). Note: nearly all actives have a fitted effect of over 30% in size. The gist of the method:
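Cell viability inhibition in this qHTS is measured via ATP content (CellTiter-Glo) after 48 h drug exposure at 37 °C. Wells hold 500 cells; DMSO-treated wells define 100% and medium-only wells 0%.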

The nature of assay [3]: Quantitative High-Throughput drug screen in 47 multiple myeloma cell lines against the NCATS MIPE library collection: KHM11_PLB cell viability assay (AID 1918962). Note: nearly all actives have a fitted effect of over 35% in size. An outline of the steps: as §1
The nature of assay [4]: Quantitative High-Throughput drug screen in 47 multiple myeloma cell lines against the NCATS MIPE library collection: JIM3_ECACC cell viability assay (AID 1918963; note: nearly all actives have a fitted effect of over 35% in size). An outline of the steps: as §1
A short description of assay [5]: Quantitative High-Throughput drug screen in 47 multiple myeloma cell lines against the NCATS MIPE library collection: JIM1_ECACC cell viability assay (AID 1918964). An outline of the steps:
(§2)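 Inhibition of cell viability is measured here. Each line was plated at 500 cells per well, treated with MIPE 4.0 drugs, kept 48 hours at 37C, then assayed for ATP content by CellTiter-Glo luminescence.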

A short description of assay [6]: Quantitative High-Throughput drug screen in 47 multiple myeloma cell lines against the NCATS MIPE library collection: INA6_PLB cell viability assay (AID 1918965; note: nearly all actives have a fitted effect of over 55% in size). The gist of the method:
(§3)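 Viability readout: CellTiter-Glo luminescence following 5 min room-temperature incubation with reagent. Prior exposure: 48 h, 37C, humidified 5% CO2, 500 cells per well.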

Assay [7] is described as follows: Quantitative High-Throughput drug screen in 47 multiple myeloma cell lines against the NCATS MIPE library collection: JJN3_DSMZ cell viability assay (AID 1918966; note: nearly all actives have a fitted effect of over 50% in size). An outline of the steps:
as §2

Assay [8] can be described thus: Quantitative High-Throughput drug screen in 47 multiple myeloma cell lines against the NCATS MIPE library collection: H1112_PLB cell viability assay (AID 1918967; note: nearly all actives have a fitted effect of over 30% in size). The gist of the method:
as §2

A short description of assay [9]: Quantitative High-Throughput drug screen in 47 multiple myeloma cell lines against the NCATS MIPE library collection: Karpas25_ECACC cell viability assay (AID 1918968; note: nearly all actives have a fitted effect of over 35% in size). An outline of the steps: as §2
Assay [10] can be described thus: Quantitative High-Throughput drug screen in 47 multiple myeloma cell lines against the NCATS MIPE library collection: KMS12BM_JCRB cell viability assay (AID 1918971). Note: nearly all actives have a fitted effect of over 35% in size. The gist of the method:
(§4)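 Relative luminescence from CellTiter-Glo served as the viability signal, referenced to DMSO-treated (100%) and cell-free medium (0%) controls. Treatment lasted 48 hours at 37C with 500 cells per well.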

Assay [11] is described as follows: Quantitative High-Throughput drug screen in 47 multiple myeloma cell lines against the NCATS MIPE library collection: KMS12PE_JCRB cell viability assay (AID 1918972). Note: nearly all actives have a fitted effect of over 30% in size. An outline of the steps: as §3
Assay [12] is described as follows: Quantitative High-Throughput drug screen in 47 multiple myeloma cell lines against the NCATS MIPE library collection: KMS20_JCRB cell viability assay (AID 1918973). Note: nearly all actives have a fitted effect of over 45% in size. The gist of the method:
as §2

The nature of assay [13]: Quantitative High-Throughput drug screen in 47 multiple myeloma cell lines against the NCATS MIPE library collection: KMS26_JCRB cell viability assay (AID 1918975). Note: nearly all actives have a fitted effect of over 45% in size. The gist of the method:
as §4

Assay [14] in a line: Quantitative High-Throughput drug screen in 47 multiple myeloma cell lines against the NCATS MIPE library collection: MOLP8_DSMZ cell viability assay (AID 1918977). Note: nearly all actives have a fitted effect of over 45% in size. The gist of the method: (§5)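 Cells were exposed to library compounds for 48 hours, after which ATP was measured by CellTiter-Glo. Signal was taken as median relative luminescence units.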
A short description of assay [15]: Quantitative High-Throughput drug screen in 47 multiple myeloma cell lines against the NCATS MIPE library collection: NCIH929_DSMZ cell viability assay (AID 1918978). Note: nearly all actives have a fitted effect of over 35% in size. The gist of the method: as §5
The nature of assay [16]: Quantitative High-Throughput drug screen in 47 multiple myeloma cell lines against the NCATS MIPE library collection: OCIMY1_PLB cell viability assay (AID 1918979). Note: nearly all actives have a fitted effect of over 35% in size. An outline of the steps:
as §5

The nature of assay [17]: Quantitative High-Throughput drug screen in 47 multiple myeloma cell lines against the NCATS MIPE library collection: KMS27_JCRB cell viability assay (AID 1918970). Note: nearly all actives have a fitted effect of over 30% in size. Conditions: KMS27 myeloma cells, CellTiter-Glo ATP viability, 48 h; viability (% of DMSO): at 45.8 µM (top of the series). The gist of the method: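 KMS27_JCRB myeloma cells, 500 per well, exposed 48 h at 37 C, 5% CO2 to MIPE 4.0 compounds. Viability from ATP by CellTiter-Glo luminescence, normalized to DMSO (100%) and medium-only (0%) wells.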

A short description of assay [18]: Quantitative High-Throughput drug screen in 47 multiple myeloma cell lines against the NCATS MIPE library collection: MMM1_PLB cell viability assay (AID 1918976). Note: nearly all actives have a fitted effect of over 35% in size. The gist of the method: as §5

Our source for the Potency values is PubChem BioAssay (NCATS).

Results filed as inconclusive are left out. Calls of active or inactive are those of the source. Calls come from the whole dose curve; as a rule, active = well fitted curve in the direction sought with a large enough effect; inconclusive = small, poorly fitted or top-dose-only effect, or another doubt; inactive = no such curve, though single readings can be large; an effect the other way counts as inactive or inconclusive.
Potency is the fitted concentration of half-maximal effect.

Regarding `C[C@H](NCc1ccc2c(c1)nc(NC(=O)c1ccc(-c3cn[nH]c3)s1)n2CCc1ccccc1)C(C)(C)C`, the Potency was 743 nM (active) in assay [1]; 833 nM (active) in assay [2]; 590 nM (active) in assay [3]; 1480 nM (active) in assay [4]; 418 nM (active) in [5]; 833 nM (active) in assay [6]. Further, the Potency in assay [7] is 1180 nM (active); in assay [8], 1660 nM (active); in assay [9], 1480 nM (active); in assay [10] it was 2350 nM (active); in [11] it was 743 nM (active); in [12], 935 nM (active). Further, the Potency in assay [13] is 1870 nM (active); in [14], 590 nM (active); in assay [15] it was 1050 nM (active); in assay [16], 1870 nM (active).

Turning to `CC(=O)OCC(=O)[C@@]1(O)CC[C@H]2[C@@H]3CCC4=CC(=O)CC[C@]4(C)[C@@H]3C(=O)C[C@@]21C`, the Potency result in [1], in [2], in assay [3], in assay [4], in assay [5] and in assay [7] was “inactive” in each case. Moreover, the Potency entry in [8], in assay [9], in assay [17], in assay [10], in [11] and in assay [12] was “inactive” in each case. Besides, the Potency result in [13], in assay [14], in assay [15] and in assay [16] was “inactive” throughout.

`COc1ccc(Nc2nccc(NCCO)n2)cc1`: the Potency result in assay [1], in [2], in assay [3], in assay [4], in assay [5] and in assay [8] was “inactive” each time. Moreover, the Potency entry in assay [9], in assay [17], in assay [13] and in assay [15] was “inactive” in each case.

Turning to `CC(=O)N1CCN(c2ccc(OCc3nn(C)c(C)c3-c3cccc4c(CCCOc5cccc6ccccc56)c(C(=O)O)n(Cc5cccnc5)c34)cc2)CC1`, the Potency in [1] was 1870 nM (active); in [2], 1180 nM (active); in [3], 2350 nM (active); in assay [4], 3320 nM (active); in [5] it was 469 nM (active); in [6], 33.2 nM (active). The Potency is 132 nM (active) in assay [8]; 469 nM (active) in assay [11]; 52.6 nM (active) in assay [12]; 3720 nM (active) in assay [13]; 16600 nM (active) in [14]; 33.2 nM (active) in [15].

In the case of `CCOC(=O)[C@H](CCc1ccccc1)N[C@@H](C)C(=O)N1[C@@H](C(=O)O)C[C@H]2CCC[C@@H]21`, the Potency in assay [1] is 8330 nM (active); in assay [2] it was 7430 nM (active); in [3], 9350 nM (active); in assay [4], 13200 nM (active); in assay [5], 5260 nM (active); in assay [6], 7430 nM (active). The Potency is 14800 nM (active) in assay [8]; 7430 nM (active) in [9]; 7430 nM (active) in assay [17]; 23500 nM (active) in [10]; 7430 nM (active) in assay [11]; 4690 nM (active) in assay [12]. Also, the Potency was 18700 nM (active) in [18], 7430 nM (active) in [15] and 26400 nM (active) in assay [16].

Take `COC[C@H](NC(=O)c1cnc(C)s1)C(=O)N[C@@H](COC)C(=O)N[C@@H](Cc1ccccc1)C(=O)[C@@]1(C)CO1`: the Potency in assay [1] was 46.9 nM (active); in assay [2] it was 33.2 nM (active); in assay [3], 66.2 nM (active); in assay [4] it was 296 nM (active); in assay [5], 59 nM (active); in assay [6] it was 74.3 nM (active). Also, the Potency in assay [7] is 93.5 nM (active); in assay [8], 93.5 nM (active); in assay [17] it was 74.3 nM (active); in assay [10], 93.5 nM (active); in [11], 37.2 nM (active); in assay [12], 132 nM (active). Moreover, the Potency was 148 nM (active) in assay [13]; 1050 nM (active) in assay [18]; 46.9 nM (active) in assay [14]; 52.6 nM (active) in [15]; 41.8 nM (active) in assay [16].

Consider `O=C(CCCCCCC(=O)Nc1cccnc1)NO`, for which the Potency is 7430 nM (active) in assay [1]; 1660 nM (active) in [2]; 8330 nM (active) in assay [3]; 16600 nM (active) in assay [4]; 4180 nM (active) in assay [5]; 833 nM (active) in assay [6]. The Potency was 4180 nM (active) in [7]; 5900 nM (active) in assay [8]; 1660 nM (active) in assay [9]; 1870 nM (active) in assay [10]; 2960 nM (active) in assay [11]; 3320 nM (active) in assay [12]. In addition, the Potency in [13] was 3720 nM (active); in assay [14] it was 3320 nM (active); in assay [15] it was 3720 nM (active); in assay [16], 14800 nM (active).

With `CCOC(=O)N1CCN([N+]([O-])=NOc2ccc([N+](=O)[O-])cc2[N+](=O)[O-])CC1`, the Potency is 5260 nM (active) in [1]; 10500 nM (active) in assay [2]; 1480 nM (active) in assay [3]; 2640 nM (active) in [4]; 2960 nM (active) in [6]; 2640 nM (active) in [7]. Also, the Potency in assay [8] is 1180 nM (active); in [9] it was 469 nM (active); in assay [17] it was 4180 nM (active); in [10], 1480 nM (active); in [11], 8330 nM (active); in [13], 833 nM (active). Also, the Potency in [18] was 3720 nM (active); in assay [14], 2350 nM (active); in assay [15], 1320 nM (active); in [16], 7430 nM (active).

Regarding `COc1ccc(Nc2cc(-c3cnc(N)nc3)nc(N3CCOCC3)n2)cn1`, the Potency in [1] was 2640 nM (active); in assay [2], 590 nM (active); in assay [3] it was 4180 nM (active); in assay [4], 3720 nM (active); in assay [6], 4180 nM (active); in [7], 4690 nM (active). In addition, the Potency in [17] is 372 nM (active); in [10] it was 2960 nM (active); in assay [11], 2090 nM (active); in assay [13], 4180 nM (active); in assay [14], 833 nM (active); in assay [15] it was 264 nM (active).

With `CON=C(C(=O)N[C@@H]1C(=O)N2C(C(=O)O)=C(Cn3ccc(=N)n3CCO)CS[C@H]12)c1csc(N)n1`, the Potency entry in assay [1], in [2], in assay [3], in assay [4], in assay [5] and in assay [6] was “inactive” each time. In addition, the Potency result in [8], in assay [17], in assay [11], in assay [13], in assay [14] and in [15] was “inactive” throughout.

In the case of `CC(Oc1ccc(O)cc1)(P(=O)(O)O)P(=O)(O)O`, the Potency entry in assay [1], in assay [2], in [3], in assay [4], in [5] and in assay [8] was “inactive” in each case. The Potency entry in [17], in assay [11], in assay [13], in assay [18], in assay [14] and in [15] was “inactive” throughout. The Potency entry in assay [16] was “inactive”.
